The values below come from PubChem BioAssay (NCI).

This is part of a sample that, as a whole, favours compounds with a hit. Of some 79,000 tested, about 15% had one in any assay. Values without a mark were called inactive. No stated cut-off is given here; in the data, active means growth inhibition above about 70%; inactive means the rest.

The nature of this assay: NCI Yeast Anticancer Drug Screen. Data for the rad50 strain (AID 155).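 Further: 0% = growth of vehicle-only cultures of the same strain.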 The settings on record: S. cerevisiae rad50 strain growth inhibition; at 50.0 µM; active compounds read high. In short, it runs like this: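 A DNA repair-deficient yeast mutant serves as the test organism; compound-induced growth inhibition is calculated against vehicle-treated cells.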
With `NC(=O)c1[nH]c(/N=N/c2nc[nH]c2C(N)=O)nc1N`, the growth inhibition is 24.9%. In the case of `Oc1ccc(Cl)c(O)c1` it was 30.1%; in that of `Cn1c(=O)c2[nH]c(NCc3ccccc3)nc2n(C)c1=O`, 27.4%. In the case of `CCOC(=O)C1=C(C)NC(C)=C(C(=O)OCC)C1C` it was -29.1%. In the case of `COc1cccc(N(CN2C(=O)CCC2OC)C(C)=O)c1` (stereo not given) it was 4.2%. Take `O=C(Nc1ccc(Cl)c(Cl)c1)Oc1ccc(Cl)cc1C(=O)Nc1ccccc1`: the growth inhibition was -13.8%. Regarding `CCCCCc1[nH]c(=O)[nH]c(=O)c1S(=O)(=O)N1CCCCC1`, the growth inhibition is 0.15%. Take `CC(=O)N(CN1C(=O)CCC1C(=O)O)c1ccccc1` (stereo not given): the growth inhibition was 20.1%. The value for `NC(CCOCCP(=O)(O)CCC1C=CC=CC1)C(=O)O` (stereo not given) was -9.6%; that for `Nc1ccc([N+](=O)[O-])c2ccccc12` was 17.1%; that for `Cc1ccc(C(=O)/C=C/c2ccco2)cc1` was 49%. As for `C=CCNC(=O)NCCCC(NC(C)=O)C(=O)NCc1ccccc1` (stereo not given), the growth inhibition was -20.9%.

With `O=c1c2cnc3cc(Cl)ccc3c2[nH]n1-c1ccc(Cl)cc1`, the growth inhibition was -1.3%. For `COc1ccc(-c2cc(C)n(C3OC(CO)C(O)C(O)C3O)c(=S)c2C#N)cc1` (stereo not given), the growth inhibition is 23.9%. Regarding `CC(=O)OC1CCC2(C)C3CCC4(C)C(C(C)CCCC(C)C)CCC4C3CC(=O)C23CC13` (stereo not given), the growth inhibition is 32%. With `CCCOc1nc(N)c2cnn(C3CCCCO3)c2n1` (stereo not given), the growth inhibition is -14.9%.

As for `CC(=O)O[C@@H]1[C@@H](C)[C@]2(CC(c3ccoc3)OC2O)C2CCC3O[C@]3(C)[C@]2(C)[C@@H]1OC(C)=O` (stereo not given in full), the growth inhibition is -16%. For `NC(Cc1c(F)c(F)c(F)c(F)c1F)C(=O)O` (stereo not given), the growth inhibition was -2.6%. In the case of `ClC1C2c3ccccc3C1C1C2C2(c3ccccc3)OC1(c1ccccc1)c1ccccc12` (stereo not given) it was 12.7%; in that of `COc1ccc(CCNC(=O)CCc2ccccc2CO)cc1OC`, 15.8%; in that of `Cc1cccc(NC(=O)Nc2cccc(Cl)c2Cl)n1`, 15.9%. `CCCCCC1CC[N-]CC1.CCCCCC1CC[N-]CC1.N#C[S-].N#C[S-].[Cu]`: the growth inhibition is 33.4%. Turning to `CCOC(=O)C(C)(C)OC(C)=O`, the growth inhibition is 39.2%. In the case of `Cc1nc(C(N)=O)c(=O)[nH]c1C` it was 2.25%; in that of `C(=Nc1cccc2ccccc12)Nc1cccc2ccccc12`, -10.9%.

On to `Cc1cc2c(cc1C)C(C)(C)c1c(nc(N)[nH]c1=O)N2C`, for which the growth inhibition is 3.7%. Consider `COC(=O)C1CC(=O)c2cc(OC)ccc2C1` (stereo not given), for which the growth inhibition is -1.85%. The value for `CC[N+](C)(CC)c1cccc(OC(=O)N2CCCCC2)c1` was 7.8%; that for `Cc1cc(N(CCC#N)CCC#N)ccc1N=Nc1ccc(C(=O)O)cc1` was -30.9%; that for `CCOC(=O)c1ccnc(F)c1` was 3.8%. Regarding `Oc1ccccc1C=NCCCN=Cc1ccccc1O`, the growth inhibition is 12.4%. Take `CS(=O)(=O)Nc1cccc(C(=O)NN)c1`: the growth inhibition is -8.1%.

For `CCCCCCCCn1c(C)nc2c(cnn2C)c1=O`, the growth inhibition is -9.6%. In the case of `N=c1sc(N2CCOCC2)nn1CC(=O)c1ccccc1`, the growth inhibition was 3.25%. Consider `O=S(=O)(c1cnccc1N1CCN(CCO)CC1)N1CCCC1`, for which the growth inhibition is 6.4%.

`CCOC(=O)CCC(NC(=O)c1ccc(N=Cc2nc3ccccc3nc2-c2ccccc2)cc1)C(=O)OCC` (stereo not given): the growth inhibition was 4.35%. Take `NCS(=O)(=O)O`: the growth inhibition was -12.8%. The value for `N#C/C(C(=O)Nc1ccccc1)=C(/N)N1CCCC1` was 18.4%; that for `CCCNS(C)(=O)=O` was 7.25%. In the case of `Oc1ccc(-c2csc(NNC3=NC/C(=C/c4ccc5c(c4)OCO5)S3)n2)cc1O` it was 30.9%.
